KDM5B inh – KDM5B demethylase inhibition. Q9UGL1. KDM5B demethylase, FDH-coupled NADH fluorescence (FDH is formaldehyde dehydrogenase). Potency, µM (series often up to 57.7 µM), actives largely listed as inhibitors. hit rate 2.6% among 220,000; active = well fitted inhibition curve with a large enough effect; also: 0% is about no effect; nearly all actives have a fitted effect of over 70% in size
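KDM5BΔAP (200 nM final) in 50 mM HEPES pH 7.5, 0.01% Tween-20 was preincubated 10 min at RT with compound over a concentration range. Substrate mix (H3K4me3 12.5 µM, α-KG 25 µM, Fe²⁺, ascorbate, NAD⁺, FDH) was added, and NADH fluorescence change over 30 min gave dose-response curves.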
Numbers without * were called inactive; i = inactive. The entries come from a sample that favours hits as a whole. Potency is read from the fitted curve at half-maximal effect.

SMILES	KDM5B inh
O=C(N[C@H]1CCN2C(=O)c3cc(Br)ccc3NC(=O)[C@@H]2C1)C1CCNCC1	i
COc1ccc2nc([C@H]3CCN(Cc4ccncc4)C3)[nH]c2c1	35µM*
CCC[C@H]1CN(C(=O)c2ccc3c(c2)nc(NCCOC)n3C)C[C@@H]1N	i
O=C(NCc1ccc(F)cc1)c1ccccc1-c1ccccc1	i
COCCN1C(=O)c2[nH]nc(-c3cc(C)ccc3O)c2C1c1ccc(C(C)C)cc1 (centres undefined)	i
COC(=O)[C@@H]1Cc2ncn(Cc3ccc(Cl)cc3)c2CN1Cc1cccs1	28µM*
COc1ccc(CN2C(=O)[C@@H]3C[C@@H](CN3Cc3ccc(C(=O)O)cc3)Oc3ccccc32)cc1	i
Cc1cn2nnc(C(=O)NCCC3=CCCCC3)c2c(=O)[nH]1	i
CCN(CC)CCNC(=O)c1nc(-c2ccc3cc[nH]c3c2)no1	i
O=C(NCCc1nc2ccccc2n1Cc1ccc(Cl)cc1)c1ccccc1	i
CCC(C(=O)Nc1nnc(COc2ccccc2)s1)c1ccccc1 (centres undefined)	i
Cc1cc(C(=O)NCc2ccc(F)cc2)c2c(C3CCNC3)noc2n1 (centres undefined)	i
CCCN(CCC)S(=O)(=O)c1ccc(C(=O)Nc2c(C)n(C)n(-c3ccccc3)c2=O)cc1	i
CC(=O)N1CCN(Cc2nnc3cc(-c4nc(-c5ccccc5)no4)ccn23)CC1	6.3µM*
O=C(CCC[C@@H]1[C@H]2CCCN3CCC[C@@H](CN1Cc1ccccc1)[C@@H]23)N1CCCC1	i
Cc1c(NC(=S)N/C(=N/S(=O)(=O)c2ccccc2)c2ccccc2)c(=O)n(-c2ccccc2)n1C	i
Cc1ccc(C)c(NC(=O)CC2(C(=O)O)CCCCC2)c1	i
O=C(NCC1CC1)c1ccc2c(c1)OCCN(c1ccccc1)C2	i
Cc1ccc(C(=O)NCC(=O)N2CCN(c3ccccn3)CC2)cc1	28µM*
CC1CCCC(NC(=O)c2ccc3ccccc3c2)C1C (centres undefined)	i
COC(=O)c1c(NC(=O)Cc2coc3cc(C)cc(C)c23)sc2c1CCC2	i
Cc1ccc(CN2C(=O)[C@@H]3C[C@@H](O)CN3C3(CN(C4CCC(F)(F)CC4)C3)C2=O)o1	i
CCN(CC)Cc1nc(C2(O)CCN(C(=O)Nc3cccc(F)c3)CC2)cs1	i
CC(=O)N1CCC(C2CCN(Cc3cc(Cl)ccc3F)C2)CC1 (centres undefined)	i
CN(Cc1ccc2c(c1)OCO2)c1nc(-c2cccnc2)nc2ccccc12	i
SMILES	KDM5B inh
COC1CCC12CCN(C(=O)c1cccs1)CC2 (centres undefined)	i
CCn1cnnc1CC1CCN(C(=O)NCc2ccccc2)C1 (centres undefined)	i
O=C(CNC(=O)c1cccs1)Nc1nc(-c2cccc3ccccc23)cs1	i
CCn1nccc1C(=O)N1CCC(Cc2ccc(C(=O)NCCOC)cc2)CC1	i
CCCc1c(C)nc2ccc(C)cc2c1SCCC(=O)O	i
Cn1ncc2c(C(=O)NCc3cccnc3)cc(-c3ccc([S+](C)(=O)[O-])cc3)nc21	79µM*
Cc1ccc(-c2ccccc2)n1-c1cccc(C(=O)O)c1	i
O=C(O)CCCC(=O)N[C@H]1CO[C@H]2[C@@H]1OC[C@@H]2Nc1nccc(-c2cccc(F)c2)n1	35µM*
Cc1cccc(CNCc2cccs2)c1	i
CC(=O)N(C)C(C)c1cccs1 (centres undefined)	i
COc1cccc(C(=O)N[C@@H]2CN(Cc3cccnc3)C[C@H]2CN(C)C)c1C	i
O=C(NCc1ccco1)c1cc(-c2ccccn2)nc2ccccc12	i
COc1ccc2c(c1)c(C(C(=O)O)N1CCN(CCC#N)CC1)cn2CCC(=O)O (centres undefined)	i
O=C(Nc1ccc(C2(C(=O)N3CCN(c4ccccn4)CC3)CCCCC2)cc1)C1CC1	28µM*
CN(c1ccccc1)c1cc(=O)c2ccnc(N3CCN(c4ccccn4)CC3)c2o1	i
COC(=O)c1ccc(CNC(=O)c2cccc(F)c2)cc1	i
CCOCCCNC(=O)c1c(C)noc1-c1cc(OC)c(OC)c(OC)c1	28µM*
CN(C)c1cccc(C(=O)NC2CCN(c3cnn(C)c(=O)c3)CC2)c1	25µM*
COCCN1C(=O)CS(=O)C12CCN(C(=O)Nc1ccc(OC)cc1)CC2 (centres undefined)	i
CC(C)(C(=O)NCc1ccc(CN2CCCC2)cc1)c1ccccc1	i
Cc1nn2c(c1-c1ccccc1[S+](C)(=O)[O-])N(Cc1ccccc1)CCC2	i
CCn1nc(C(=O)NC(c2cccs2)C(C)C)c2ccccc2c1=O (centres undefined)	i
CCc1noc(-c2ccn3c(CNC(=O)c4ccccc4Cl)nnc3c2)n1	i
COCCCN1CC2(CCN(C(=O)c3cnc(SC)nc3)CC2)CC1=O	i
